Experimental data from PubChem BioAssay AID2673 (National Center for Advancing Translational Sciences (NCATS), 2010).
Records with an inconclusive call do not appear. Entries that show only a call come without a potency. Active and inactive are the calls of the source. Calls follow the shape of the dose curve; as a rule, active = well fitted activation curve with a large enough effect; inconclusive = small, poorly fitted or top-dose-only effect; inactive = no such curve, though single readings can be large or run the other way.

Experiment: qHTS Multiplex Assay to Identify Dual Action Probes in a Cell Model of Huntington: Cytoprotection confirmation (ATP)
Conditions: PC12 HttQ103 induced, ATP luminescence 40 h; series mostly up to 46.1 µM
Text: NIH Chemical Genomics Center [NCGC]
NIH Molecular Libraries Probe Production centers Network [MLPCN]
Assay Submitter (PI): Wei Zheng
Huntington's disease is a neurodegenerative disorder caused by a trinucleotide repeat expansion in Exon 1 of the Huntingtin gene. The CAG trinucleotide encodes glutamine and polyglutamine expansions cause cell death in selective areas of the brain. Huntington polyglutamine repeats have the tendency to form aggregates which are observable in later stages of the disease. The exact nature of the aggregates, whether toxic, protective, or insignificant, is unclear.
A stable PC12 cell line containing a gene fusion of Exon 1 of the Huntingtin gene linked to GFP under the control of the inducible ecdysone promoter were used as the cell-based model of Huntington Disease for high throughput screening. Exon 1 of the Huntingtin gene contained an expansion of 103 polyglutamines (Q103) which, when expressed, caused cell death and distinct, bright GFP aggregates. The amount of cell death and the size and intensity of GFP aggregates increased over time and induction level. The cell death were quantified with a measurement of ATP content in the cells. A maximal 40-50% of cell death was observed when the Huntington gene was induced in this cell line.
We optimized this assay in a homogeneous 1536 well format. A quantitative high throughput screen (qHTS) was conducted on the PC12 cells which were induced to express the toxic fusion construct. Small molecules which prevented cell death were identified by using a luminescent ATP quantification method (Perkin Elmer's ATPlite).
PC12 cells stably containing a construct with an ecdysone inducible promoter expressing GFP fused to the exon 1 of HTTQ103 (Huntington protein which containing a 103 ployglutamine expansion) were used.
NCGC Assay Protocol Summary:
Sequence, Parameter, Description
1, Reagent, 5 uL 1500 cells/well 1536 TC treated White clear bottom plate
2, Compound, 23 nL Tebufenozide inducer (100 nM final) to all columns
3, Compound, 23 nL 40 uM to 0.5 nM Libraries
5, Reagent, 5 ul ATPLite cell death assay reagent
6, Detector, 4 sec integration with a Viewlux Luminescent
Media consisted of phenol red free DMEM + 5% equine serum (Hyclone # SH30072.03 ), 5% supplemented Bovine Calf Serum (Hyclone # SH30074.03 ), 1x pen/strep, no G418

Compound | Potency
O=C1C=C2C=C[C@H]3C[C@@]2(O1)[C@H]1CCCCN31 | inactive
O=C1C=C2C=C[C@H]3C[C@]2(O1)[C@@H]1CCCCN13 | inactive
C[C@H]1CC[C@@]2(NC1)O[C@@H]1C[C@H]3[C@@H]4CC=C5C[C@@H](O)CC[C@]5(C)[C@@H]4CC[C@]3(C)[C@@H]1[C@@H]2C | inactive
C[C@@]1(CO)[C@H](O)CC[C@@]2(C)[C@H]1CC[C@H]1C[C@@H]3C[C@@]12CC[C@]3(O)CO | inactive
CC[C@]1(C2=NCCN2)Cc2ccccc2O1 | inactive
Oc1cc(Cl)ccc1Oc1ccc(Cl)cc1Cl | inactive
CCC(C)C(=O)OC1C(O)C2C(CN3CC(C)CCC3[C@]2(C)O)C2C[C@]34O[C@@]5(O)C(OC(=O)C(C)(O)CC)CCC3(C)C5C(OC(C)=O)C(OC(C)=O)C4[C@@]21O (stereo partly drawn) | inactive
O=C1C=C2C=CC3C[C@@]2(O1)C1CCCCN31 (stereo partly drawn) | 12.6 µM (active)
